Measured values as given in PubChem BioAssay AID2112 (National Center for Advancing Translational Sciences (NCATS), 2009).
Among all 240,000 compounds or so, about 15 (0.006%) were called active. The call rests on the fitted dose curve; in most records, active means well fitted inhibition curve with a large enough effect; inconclusive means small, poorly fitted or top-dose-only effect, or effect the other way, or another doubt; inactive means no such curve, though single readings can be large or run the other way. Only a sample is shown. Where a SMILES comes first, the peptide text is derived from it.

Target: Lysosomal alpha-glucosidase (Homo sapiens) (UniProt P10253)
Test: qHTS Assay for Inhibitors and Activators of Human alpha-Glucosidase From Spleen Homogenate;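 further: 0% = enzyme with vehicle and -100% = no enzyme basal signal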
Conditions: 4-MU-alpha-glucoside fluorescence; series mostly up to 79.9 µM; activity change, negative = inhibition: at the top concentration
From the text: NIH Chemical Genomics Center [NCGC] NIH Molecular Libraries Probe Production Centers Network [MLPCN] MLPCN Grant: R03 MH084841-01 Assay Submitter (PI): Wei Zheng NCGC Assay Overview: Alpha-glucosidase is responsible for the hydrolysis of terminal, non-reducing 1,4-linked alpha-D-glucose residues, which releases alpha-D-glucose. It is a lysosomal hydrolase that is required for the degradation of a small percentage (1-3%) of cellular glycogen in humans. Deficiency of this enzyme results in glycogen-storage disease type II (GSDII), also referred to as Pompe disease, an autosomal recessive disorder. Structurally normal glycogen is accumulated in the lysosomes and cytoplasm in affected patients, primarily in muscle tissues. Excessive glycogen storage within lysosomes may interrupt normal functioning of other organelles and leads to cellular injury. In turn, this leads to enlargement and dysfunction of the entire organ involved (eg: cardiomyopathy and muscle weakness). It has been reported that the improper folding and trafficking of alpha-glucosidase resulting from genetic mutations may account for a significant number of Pompe patients. […] We optimized this alpha-glucosidase assay in 1536-well plate format for identification of novel small molecule inhibitors or activators with structures other than the sugar analogs in order to develop new pharmacological chaperones. In particular, this assay is directed towards discovering compounds active in a more natural setting, tissue homogenate, that may have been missed by screens of the purified enzyme under more stringent conditions.
NCGC Assay Protocol Summary: This is a fluorogenic enzyme assay with 4-methylumbelliferyl-alpha-D-glucopyranoside as the substrate and human spleen homogenate containing alpha-glucosidase as the enzyme preparation. Upon hydrolysis of this fluorogenic substrate, the resulting product, 4-methylumbelliferone (which excites at 365 nm and emits at 440 nm) can be detected by a fluorescence plate reader. Data were normalized to the controls for basal activity (without enzyme) and 100% activity (with enzyme). The AC50 values were determined from concentration-response data modeled with the standard Hill equation. Assay buffer: 50 mM citric acid (titrated with potassium phosphate to pH 5.0), 0.01% Tween-20 (pH 5.0 is an optimal condition for this enzyme assay) 1536-well assay protocol for the alpha-glucosidase from human spleen homogenate: (1) Add 2 ul/well spleen homogenate (1 ug) (2) Add 23 nL compounds in DMSO solution. The final titration was 0.5 nM to 58 uM. (3) Add 2 ul of substrate (1 mM final) (4) Incubate at 37 C for 40 min (5) Add 2 ul stop solution (1M NaOH and 1M Glycine mixture, pH 10) (6) Detect the assay plate in a ViewLux plate reader (PerkinElmer) with Ex=365 nm and Em=440nm. Keywords: Alpha-glucosidase, Pompe Disease, pharmacological chaperone, chaperone therapy, high throughput screening, alpha-glucosidase inhibitor, MLSMR, MLSCN, NIH Roadmap, qHTS and NCGC

SMILES | activity change, negative = inhibition
CCCN1CCC(=O)N(C(CSc2ccc(C)cc2)Cc2ccccc2)CC1 (centres undefined) | -7.66% (inactive)
COC(=O)Cn1cc(/C=C/[N+](=O)[O-])c2ccccc21 | 3.39% (inactive)
O=C(NCc1ccccn1)[C@]1(C(F)(F)F)C[C@H](CCc2ccccc2)CCCO1 | -5.69% (inactive)
CC(C)[C@@H]1NC(=O)[C@H](Cc2ccccc2)NC(=O)[C@@H](CC(=O)O)NC(=O)CNC(=O)[C@H](CCCNC(=N)N)NC1=O | 5.67% (inactive)
COC(=O)[C@@]1(Cc2ccc(OC)cc2)[C@H]2c3cc(C(=O)N4CCCC4)n(Cc4ccc(OC(F)(F)F)cc4)c3C[C@H]2CN1C(=O)c1ccccc1 | 6.25% (inactive)
COc1ccc(C2/C=C\CN(Cc3ccco3)C(C)C(=O)N2Cc2ccc(F)cc2)cc1 (centres undefined) | 2.13% (inactive)
COc1cc2c(cc1OC)C(/C=C/c1ccco1)=NCC2 | 1.23% (inactive)
Cc1nc(-c2ccccc2)sc1-c1nc(-c2ccccc2)ncc1S(=O)(=O)c1ccccc1 | -0.37% (inactive)
CO[C@@]12[C@@H](COC(N)=O)C3=C(C(=O)C(C)=C(N)C3=O)N1C[C@@H]1N[C@@H]12 | -0.0282% (inactive)
Cc1ccc2nc(/C(C#N)=C\c3ccc(OC(=O)c4cccs4)cc3)[nH]c2c1 | -2.6% (inactive)
COc1c(O)c2c(=O)cc(OC)c3c4c(OC)cc(=O)c5c(O)c(OC)c6c(c(c1C[C@@](C)(O)[C@H]6C(C)=O)c23)c54 | -8.94% (inactive)
Clc1ccc(C[n+]2cc(-c3ccc(Cl)cc3)n3c2CCC3)cc1 | -3.89% (inactive)
COc1ccc(NC2=CC(=S)NC(C)(C)C2)cc1 | 0.55% (inactive)
O=C(NCC1CC1)C1(C(F)(F)F)C/C(=C\CCO)CCCO1 (centres undefined) | 3.72% (inactive)
COc1cc2[nH]c(=O)n(Cc3ccc(C(=O)NC4CCN(Cc5ccccc5)CC4)cc3)c(=O)c2cc1OC | -0.526% (inactive)
COC(=O)C(CC(C)C)NS(=O)(=O)c1cc(Br)ccc1Br (centres undefined) | 3.71% (inactive)
C=C1CCN(Cc2ccc(OC)cc2)S(=O)(=O)c2ccccc21 | -11.5% (inactive)
CCOc1cc(C2C(C(=O)OC(C)C)=C(C)NC3=C2C(=O)CCC3)cc([N+](=O)[O-])c1O (centres undefined) | 1.08% (inactive)
Cc1ccccc1N/C(SCc1ccc(Cl)cc1)=C(/C#N)C(N)=O | 3.19% (inactive)
Cc1c(-c2ccccc2)n[nH]c1C(=O)N=Nc1c(O)[nH]c2ccccc12 | -7.29% (inactive)
Cc1cc(C)c(NC(=O)CN2C(=O)NC(Cc3ccccc3)C2=O)c(C)c1 (centres undefined) | 1.21% (inactive)
CC(=O)c1c(N2CCN(c3ccc(F)cc3)CC2)nc(=S)n(-c2ccccc2)c1C | 6.73% (inactive)
O=C(CP(=O)(c1ccccc1)c1ccccc1)N1CCOCC1 | -1.35% (inactive)
Cc1nn(CCOc2ccc(Br)cc2)c(C)c1[N+](=O)[O-] | 5.99% (inactive)
COc1cc(OC)c2c(C)cc(=O)oc2c1C(CCN1CCCCC1)c1ccc(N(C)C)cc1 (centres undefined) | 2.28% (inactive)
Cc1ccc(-c2nc(C)sc2CC(=O)OCC(=O)Nc2c(F)cccc2F)cc1 | 0.406% (inactive)
CCCCCCCC[C@@H](O)/C=C/C=C/C=C\[C@@H](O)CCCC(=O)O | 1.53% (inactive)

SMILES | activity change, negative = inhibition
COc1ccc(CN2CCC(=O)c3ccccc3S2(=O)=O)cc1 | -5.9% (inactive)
COc1ccc(C2CC(O)(c3ccccc3)Oc3cc(C)cc(C)c32)cc1 (centres undefined) | -2.15% (inactive)
COC(=O)[C@@]1(C)C=C[C@@H](Cc2ccccc2)N1C(C)=O | -11.6% (inactive)
O=C(C1CCN(c2nnc(-n3cccc3)s2)CC1)N1CCc2ccccc2C1 | -3.74% (inactive)
O=C(CSc1ccccn1)Nc1nc2c(ccc3ccccc32)s1 | -2.23% (inactive)
CC(C)C(NS(=O)(=O)c1ccc(-c2ccc(Br)cc2)cc1)C(=O)O (centres undefined) | 9.33% (inactive)
C[C@@H](O)[C@@H]1NC(=O)[C@H](CCCCN)NC(=O)[C@H](Cc2c[nH]c3ccccc23)NC(=O)[C@H](Cc2ccccc2)NC(=O)[C@H](Cc2ccccc2)NC(=O)[C@H](CC(N)=O)NC(=O)[C@H](CCCCN)NC(=O)[C@@H](NC(=O)[C@@H]2CCCN2)CSSC[C@@H](C(=O)N[C@@H](CCCCN)C(=O)O)NC(=O)[C@H](CO)NC(=O)[C@H](CO)NC(=O)[C@H](Cc2ccccc2)NC1=O (HELM PEPTIDE1{P.C.K.N.F.F.W.K.T.F.S.S.C.K}$PEPTIDE1,PEPTIDE1,2:R3-13:R3$$$V2.0) | 6.58% (inactive)
CSc1ccccc1N1CCN(CCCCCC(=O)NC2CCCc3ccccc32)CC1 (centres undefined) | -1.62% (inactive)
CC[C@H](C)[C@H](NC(=O)[C@H](Cc1ccc(O)cc1)NC(=O)[C@@H](NC(=O)[C@H](CCCN=C(N)N)NC(=O)[C@@H](N)CC(=O)O)C(C)C)C(=O)N[C@@H](Cc1cnc[nH]1)C(=O)N1CCC[C@H]1C(=O)N[C@@H](Cc1ccccc1)C(=O)O | -2.98% (inactive)
Cc1ccc2c(c1)C(c1ccccc1)N(C(=O)c1ccc(S(=O)(=O)N3CCOCC3)cc1)CC(=O)N2 (centres undefined) | 3.75% (inactive)
COC(=O)[C@@]1(Cc2ccccc2)[C@H]2c3cc(C(=O)N(C)C)n(CCSCCO)c3C[C@H]2CN1C(=O)c1ccccc1 | 0.272% (inactive)
Cc1ccc(CNC(=O)C2(C(F)(F)F)C/C(=C\CCO)CCCO2)o1 (centres undefined) | -3.58% (inactive)
O=C(c1cc(C(F)(F)F)cc(C(F)(F)F)c1)N1CCC2(CCCN(c3ccccn3)C2)CC1 | 2.45% (inactive)
CCCN1CCC(=O)N(C(CSc2ccc(OC)cc2)Cc2ccccc2)CC1 (centres undefined) | -8.71% (inactive)
CCCCNC(=S)N/N=C1\CCCCc2ccccc21 | -7.3% (inactive)
C=CCCN(C(Cc1ccccc1)C(=O)OC)S(=O)(=O)c1cc(Br)ccc1Br (centres undefined) | 0.718% (inactive)
Cc1ccccc1Nc1scc(-c2ccc(Br)cc2)[n+]1-c1ccccc1C | -4.94% (inactive)
Cc1nc(C(=O)N2CCCC(C(=O)c3ccc(Cl)cc3)C2)cs1 (centres undefined) | 1.42% (inactive)
CC1=CC(=C(C#N)c2nc3ccccc3s2)C=C(C)N1c1ccc(F)cc1F | 1.11% (inactive)
Cc1cc(C(=O)OCC(=O)Nc2nccs2)c2ccccc2n1 | 2.11% (inactive)
O=C1NC(=Nc2ccc(Cl)cc2)SC1Cc1cccc(Cl)c1Cl (centres undefined) | -5.67% (inactive)
Cc1ccc(S(=O)(=O)N(CC(=O)Nc2cccc([N+](=O)[O-])c2)Cc2ccc(Cl)cc2)cc1 | 2.83% (inactive)
COc1ccc(C2=Nc3cc(C)ccc3OC2)cc1 | -4.38% (inactive)
CCOC(=O)Cn1c(=O)sc2cccc(Cl)c21 | -7.95% (inactive)
CCN(CC)CCNC(=O)c1sc2ncn(CC(=O)Nc3ccc(C)c(Cl)c3)c(=O)c2c1C | -3.52% (inactive)
Cc1cccc2c1-c1sc(C(=O)NCCCN3CCc4ccccc4C3)cc1CO2 | 18.1% (inactive)
O=C1/C(=C/c2coc3ccc(O)cc3c2=O)SC(=S)N1c1ccccc1 | 4.43% (inactive)
